Calls of active or inactive are those of the source.
How the values were obtained:
Albumin (Bos taurus) = Albumin (Bos taurus) (UniProt P02769); assay: compounds binding labelled BSA control protein – biochemical, small-molecule microarray, Alexa647 label, 635/667 nm fluorescence, artefact control for SMM control protein annotation, profiling panel (AID 1118); conditions: BSA-A647 binding, fluorescence 635 nm, higher = more signal;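 note: score merges 667 nm emission intensity and signal-to-noise per printed compound spot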
Sequence of Albumin (Bos taurus) (P02769 whole entry, looked up): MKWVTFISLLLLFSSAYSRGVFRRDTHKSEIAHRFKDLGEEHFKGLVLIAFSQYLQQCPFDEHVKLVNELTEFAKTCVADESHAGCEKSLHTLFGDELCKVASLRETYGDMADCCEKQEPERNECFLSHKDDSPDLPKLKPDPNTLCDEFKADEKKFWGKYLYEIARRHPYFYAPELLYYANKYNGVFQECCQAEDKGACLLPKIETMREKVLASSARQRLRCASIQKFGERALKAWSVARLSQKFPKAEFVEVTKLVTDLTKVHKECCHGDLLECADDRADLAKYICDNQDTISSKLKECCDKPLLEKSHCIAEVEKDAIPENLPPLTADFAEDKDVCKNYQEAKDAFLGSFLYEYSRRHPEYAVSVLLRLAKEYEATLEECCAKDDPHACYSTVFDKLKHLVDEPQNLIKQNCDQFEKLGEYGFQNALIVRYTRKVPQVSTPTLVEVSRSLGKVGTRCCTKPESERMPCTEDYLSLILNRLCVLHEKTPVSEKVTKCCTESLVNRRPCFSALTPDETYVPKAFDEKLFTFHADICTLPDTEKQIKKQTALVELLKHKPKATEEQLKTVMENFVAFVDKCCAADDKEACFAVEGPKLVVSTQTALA

[1] = probe aXIP binding to arrayed compounds – biochemical, NeuroSMM set, 635/667 nm fluorescence, primary screen (AID 1119); conditions: small-molecule microarray, higher = more signal, called active from +8 up or from −8 down;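 note: probe is the protein aXip251-270 applied at 1 µg/mL to compound-printed slides; binding of probe to printed compounds measured as 667 nm fluorescence plus signal to noise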
[2] = probe aNOTCH3 binding on compound microarray – biochemical, small-molecule microarray, 635/667 nm fluorescence, primary screen (AID 1120); conditions: higher = more signal;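 note: probe is a biotin-tagged antibody raised against NOTCH3 rather than NOTCH3 protein; score merges spot fluorescence near 667 nm with spot signal to noise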
[3] = probe aNOTCH2 binding on compound microarray – biochemical, small-molecule microarray, 635/667 nm fluorescence, primary screen (AID 1121); conditions: higher = more signal;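 note: score merges feature fluorescence read at 667 nm with its signal to noise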
[4] = biological target: Carbonic anhydrase 2 (Homo sapiens) (UniProt P00918); assay: compounds binding carbonic anhydrase 2 – biochemical, small-molecule microarray, Alexa647-labelled CAII, profiling panel (AID 1122); conditions: CAII-A647 binding fluorescence, higher = more signal
[5] = COS7 lysate on small-molecule microarray, probe aHis, 635 nm (AID 1123); conditions: COS7 cell lysate, fluorescence, higher = more signal;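 note: z-score combines 667nm fluorescence intensity with signal-to-noise per printed compound spot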
[6] = probe aLAP1 signal on lysate-treated microarray – cell lysate, small-molecule microarray, COS7 lysate, primary screen (AID 1124); conditions: probe aLAP1, fluorescence, higher = more signal;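 note: lysate comes from COS7 cells expressing LAP1 and is applied at 0.3 µg/mL; score merges spot fluorescence near 667 nm with signal-to-noise over triplicate slides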
Sam68 (KHDRBS1) = assay: compounds binding KHDRBS1 protein – biochemical, small-molecule microarray, 635 nm fluorescence, primary screen (AID 1125); conditions: higher = more signal;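 note: score merges 667 nm channel intensity with signal to noise over triplicate slides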
[7] = test system: Chordin-like protein 2 (CHRDL2); assay: compounds binding chordin-like 2 – biochemical, small-molecule microarray, 635 nm fluorescence, primary screen (AID 1126); conditions: fluorescence 635 nm, higher = more signal;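 note: printed compound slides probed with Chrdl2 protein at 4 µg/mL for 1 h at 4 C; score merges 667 nm emission intensity with signal to noise over three replicate slides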
[8] = biological target: Concanavalin-A (Canavalia ensiformis) (UniProt P02866); assay: compounds binding concanavalin A lectin – biochemical, small-molecule microarray, Alexa647 label, 635 nm, artefact control for SMM control protein annotation, primary screen (AID 1127); conditions: ConA-A647 binding fluorescence, higher = more signal;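 note: z combines 667 nm emission intensity with signal-to-noise across three replicate slides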
Sequence of Concanavalin-A (Canavalia ensiformis) (P02866 whole entry, looked up): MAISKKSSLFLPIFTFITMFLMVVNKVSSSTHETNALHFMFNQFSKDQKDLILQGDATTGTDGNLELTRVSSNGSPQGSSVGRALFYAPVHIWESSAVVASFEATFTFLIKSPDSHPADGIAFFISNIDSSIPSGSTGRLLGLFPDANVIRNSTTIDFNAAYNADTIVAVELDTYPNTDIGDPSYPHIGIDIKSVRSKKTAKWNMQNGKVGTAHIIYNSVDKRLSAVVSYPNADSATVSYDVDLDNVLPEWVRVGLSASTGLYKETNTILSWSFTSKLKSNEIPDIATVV

[9] = compounds binding Alexa647 anti-His antibody – biochemical, small-molecule microarray, 635 nm fluorescence, artefact control for SMM control protein annotation, primary screen (AID 1128); conditions: higher = more signal;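 note: score merges feature fluorescence with signal-to-noise for each printed compound spot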
[10] = test system: Human papillomavirus type 1a E7 protein (residues 1-88); assay: HPV1a E7 small-molecule binders, primary screen, biochemical, small-molecule microarray, residues 1-88, 635 nm (AID 1129); conditions: small-molecule microarray binding, fluorescence 635 nm; higher = more signal
[11] = biological target: Focal adhesion kinase 1 (Homo sapiens) (UniProt Q05397); assay: PTK2 protein binding on printed compound slides – biochemical, small-molecule microarray, 635/667 nm fluorescence, BSA, DTT, primary screen (AID 1130); conditions: 635 nm fluorescence, higher = more signal;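 note: composite of spot emission at 667 nm and signal to noise over triplicate slides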
Sequence of Focal adhesion kinase 1 (Homo sapiens) (Q05397 whole entry, looked up): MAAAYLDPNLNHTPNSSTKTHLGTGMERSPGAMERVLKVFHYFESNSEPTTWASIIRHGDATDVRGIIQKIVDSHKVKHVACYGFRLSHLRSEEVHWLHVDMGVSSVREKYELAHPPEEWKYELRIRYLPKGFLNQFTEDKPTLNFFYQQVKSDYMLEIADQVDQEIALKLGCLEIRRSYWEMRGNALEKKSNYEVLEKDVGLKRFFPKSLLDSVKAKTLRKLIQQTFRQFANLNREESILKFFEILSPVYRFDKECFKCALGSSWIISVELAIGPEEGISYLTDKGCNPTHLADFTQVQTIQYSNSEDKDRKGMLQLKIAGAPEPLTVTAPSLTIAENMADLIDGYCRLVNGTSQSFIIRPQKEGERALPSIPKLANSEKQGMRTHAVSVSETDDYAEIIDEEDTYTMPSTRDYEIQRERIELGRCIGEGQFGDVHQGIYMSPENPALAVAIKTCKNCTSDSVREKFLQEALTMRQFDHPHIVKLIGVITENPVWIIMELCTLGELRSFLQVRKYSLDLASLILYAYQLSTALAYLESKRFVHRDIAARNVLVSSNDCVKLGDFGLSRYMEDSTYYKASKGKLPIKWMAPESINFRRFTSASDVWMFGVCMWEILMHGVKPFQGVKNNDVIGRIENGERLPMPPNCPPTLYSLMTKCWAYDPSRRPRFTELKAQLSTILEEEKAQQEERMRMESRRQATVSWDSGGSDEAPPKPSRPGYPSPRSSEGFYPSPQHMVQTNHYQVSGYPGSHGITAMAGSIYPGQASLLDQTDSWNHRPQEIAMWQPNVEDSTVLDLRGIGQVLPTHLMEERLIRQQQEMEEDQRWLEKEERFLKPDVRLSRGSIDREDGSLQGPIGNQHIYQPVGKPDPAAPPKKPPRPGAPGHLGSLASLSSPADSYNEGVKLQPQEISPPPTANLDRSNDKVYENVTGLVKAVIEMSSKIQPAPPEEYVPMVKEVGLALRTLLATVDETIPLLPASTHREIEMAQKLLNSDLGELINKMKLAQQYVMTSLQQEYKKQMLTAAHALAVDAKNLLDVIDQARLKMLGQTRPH

[12] = test system: Fibrinogen (Alexa647-labelled); assay: Alexa647-fibrinogen binding to printed small molecules – biochemical, small-molecule microarray, 635/667 nm fluorescence, artefact control for SMM control-protein annotation, profiling panel (AID 1131); conditions: fibrinogen-A647 binding fluorescence, higher = more signal;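 note: z-score merges 667 nm fluorescence with per-spot signal-to-noise over triplicate slides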
[13] = biological target: Follistatin (Homo sapiens) (UniProt P19883); assay: FST protein binding to printed compounds – biochemical, small-molecule microarray, 635/667 nm fluorescence, primary screen (AID 1132); conditions: 635 nm fluorescence, higher = more signal
Sequence of Follistatin (Homo sapiens) (P19883 whole entry, looked up): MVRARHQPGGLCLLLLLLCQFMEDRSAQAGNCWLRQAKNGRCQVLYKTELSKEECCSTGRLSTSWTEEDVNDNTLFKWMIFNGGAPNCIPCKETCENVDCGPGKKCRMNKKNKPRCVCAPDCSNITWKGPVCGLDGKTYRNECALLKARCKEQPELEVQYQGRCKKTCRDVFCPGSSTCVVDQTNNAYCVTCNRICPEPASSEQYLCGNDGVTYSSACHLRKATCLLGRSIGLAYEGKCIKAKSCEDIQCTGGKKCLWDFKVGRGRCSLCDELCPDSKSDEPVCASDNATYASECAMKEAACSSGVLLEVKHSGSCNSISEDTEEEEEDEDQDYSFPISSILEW

[14] = biological target: Fibroblast growth factor 2 (Homo sapiens) (UniProt P09038); assay: basic fibroblast growth factor binding to printed compounds – biochemical, small-molecule microarray, 635/667 nm fluorescence, primary screen (AID 1133); conditions: FGF2, fluorescence 635/667, higher = more signal
Sequence of Fibroblast growth factor 2 (Homo sapiens) (P09038 whole entry, looked up): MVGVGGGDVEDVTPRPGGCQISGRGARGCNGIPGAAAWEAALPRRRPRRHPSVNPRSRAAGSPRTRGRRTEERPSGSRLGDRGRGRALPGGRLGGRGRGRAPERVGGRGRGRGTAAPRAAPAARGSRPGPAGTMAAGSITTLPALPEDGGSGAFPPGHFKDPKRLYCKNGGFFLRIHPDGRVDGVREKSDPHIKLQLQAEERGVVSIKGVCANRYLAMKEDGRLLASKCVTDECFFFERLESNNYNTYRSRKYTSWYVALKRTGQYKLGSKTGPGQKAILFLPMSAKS

[15] = JC-1 mitochondrial potential readout, lung cancer cells – cell-based, A549, JC-1 fluorescence, basal, 24 h, 100 nL, profiling panel (AID 1138); conditions: higher = more signal;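 note: A549 lung adenocarcinoma cells under basal conditions with no added stimulus; test concentration not given here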
Lefty1 = Lefty1 protein binding to printed compounds – biochemical, small-molecule microarray, 635/667 nm fluorescence, primary screen (AID 1139); conditions: fluorescence 635/667, higher = more signal
[16] = test system: wheat germ agglutinin (Triticum aestivum), Alexa647-labelled; assay: Alexa647-WGA lectin binding to printed small molecules – biochemical, small-molecule microarray, 635/667 nm fluorescence, artefact control for SMM control-protein annotation, profiling panel (AID 1140); conditions: WGA-A647 binding, 635 nm fluorescence, higher = more signal;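 note: score merges 667 nm feature emission with signal to noise over triplicate slides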
[17] = biological target: Luciferin 4-monooxygenase (Photinus pyralis) (UniProt P08659); assay: inhibition of purified Photinus pyralis luciferase – biochemical, luminescence, purified enzyme, 2006 set, primary screen (AID 1141); conditions: purified firefly luciferase, SteadyGlo luminescence, 30 min; higher = more signal, called active from +8 up or from −8 down;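 note: cell-free assay with purified firefly luciferase at 100 ng per well in PBS; test concentration not given here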
Sequence of Luciferin 4-monooxygenase (Photinus pyralis) (P08659 whole entry, looked up): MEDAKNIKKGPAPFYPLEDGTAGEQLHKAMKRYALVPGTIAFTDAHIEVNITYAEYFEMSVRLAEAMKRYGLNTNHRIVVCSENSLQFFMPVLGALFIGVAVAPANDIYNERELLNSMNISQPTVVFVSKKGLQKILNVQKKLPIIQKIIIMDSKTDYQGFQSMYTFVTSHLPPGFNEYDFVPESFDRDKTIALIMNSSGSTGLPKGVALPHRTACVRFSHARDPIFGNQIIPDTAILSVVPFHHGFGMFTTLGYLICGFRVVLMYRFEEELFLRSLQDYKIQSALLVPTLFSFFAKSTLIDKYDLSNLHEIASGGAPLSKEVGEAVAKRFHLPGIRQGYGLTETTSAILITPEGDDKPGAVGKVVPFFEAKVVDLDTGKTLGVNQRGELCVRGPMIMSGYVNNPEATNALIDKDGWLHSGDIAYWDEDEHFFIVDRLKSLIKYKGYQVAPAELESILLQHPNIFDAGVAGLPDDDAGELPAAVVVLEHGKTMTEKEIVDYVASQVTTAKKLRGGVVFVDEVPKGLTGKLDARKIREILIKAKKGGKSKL

SMILES	composite z-score (Albumin (Bos taurus))	composite Z-score [1]	composite z-score [2]	composite z-score [3]	composite z-score [4]	composite z-score [5]	composite z-score [6]	composite z-score (Sam68 (KHDRBS1))	composite z-score [7]	composite z-score [8]	composite z-score [9]	composite z-score [10]	composite z-score [11]	composite z-score [12]	composite z-score [13]	composite z-score [14]	z-score [15]	composite z-score (Lefty1)	composite z-score [16]	z-score [17]
Cc1ccc(S[C@]2(C(=O)O)CC(=O)N(Cc3cc(C(F)(F)F)cc(C(F)(F)F)c3)[C@@H]2c2ccc(CO)cc2)cc1	-1.78	-0.483 (inactive)	-0.512	-0.154	0.65	1.23	0.549	-0.25	-2.37	-1.24	-1.45	-0.889	-0.194	-0.84	-1.22	-0.897	-0.389	-1.66	-1.31	-0.0278 (inactive)
CCCC[C@@H]1C[C@H]1[C@@H](NC(=O)c1cccs1)c1ccc(C(F)(F)F)cc1	-0.999	-0.496 (inactive)	0.0026	-0.0859	-0.195	-0.559	0.0126	-0.154	0.149	-0.162	0.904	-0.654	-0.0276	-0.364	0.301	-0.38	0.503	0.222	-0.945	1.2 (inactive)
CC1CC/C=C\[C@H]2OC34C=CCN(c5ccc(Cl)cc5)C(=O)[C@H]3N(CCCCCO)C(=O)[C@]4(C)C2C(=O)O1 (stereo not given in full)	-1.08	-0.0503 (inactive)	-0.288	-0.117	-0.482	-0.779	-0.3	-0.682	-1.67	-1.03	-0.463	-0.978	-0.857	-1.65	-1.58	-1.04	0.681	-0.778	-0.141	-0.535 (inactive)
CC=CC(O)C1C=CC2C(=O)N(c3ccccc3)C(=O)C2N1Nc1ccccc1F (stereo not given)	0.245	1.48 (inactive)	0.541	0.468	0.74	2.08	0.412	0.338	0.295	0.0905	0.817	0.217	0.451	-1.06	0.0954	-0.189	-1.05	-0.844	0.0224	0.597 (inactive)
COCCOC(=O)N1C(=O)[C@@]2(c3cc(C#Cc4ccc(OC)cc4)ccc31)[C@H](c1ccccc1OCCO)N1[C@H](c3ccccc3)[C@H](c3ccccc3)OC(=O)[C@H]1[C@@H]2C(=O)N1CCCCCCC1	0.164	6.24 (inactive)	1.81	0.956	0.934	2.08	0.512	0.484	1.43	0.908	0.623	1.2	0.701	-0.183	1.51	1.73	-0.775	1.23	1.33	-0.246 (inactive)
Cc1cc(C)cc(N2C(=O)CSC2c2cccc([N+](=O)[O-])c2)c1 (stereo not given)	0.892	0.027 (inactive)	-0.0023	-0.124	0.621	1.94	0.798	1.3	0.052	1.19	2.27	1.22	1.55	1.03	0.45	0.963	0.492	1.53	1.1	-0.992 (inactive)
C=CCC(OC(C)=O)[C@@H]1[C@@H](N(Cc2ccc(-c3ccccc3)cc2)C(=O)Cc2ccc(F)cc2)c2cc(OCCCO)ccc2N1C(=O)Cc1ccc(OC)cc1 (stereo not given in full)	-0.0495	-0.101 (inactive)	-0.0817	-0.141	0.207	0.377	0.0514	-0.274	-0.0031	0.774	-0.148	-0.212	0.328	0.397	0.508	-0.472	0.626	-0.0463	0.687	-0.51 (inactive)
COc1ccc([Si](C)(C)[C@@H]2[C@@H](CC(=O)N(CCO)Cc3ccccc3)O[C@]3(C(=O)N(Cc4cccc(N5C(=O)c6cccc7cccc5c67)c4)c4ccccc43)[C@H]2C)cc1	-0.0059	0.363 (inactive)	-0.124	-0.203	-0.199	0.135	0.0553	0.0019	0.432	1.04	0.63	-0.46	0.994	0.725	1.1	1.72	-0.538	0.972	0.369	0.187 (inactive)
C=CCOC(=O)[C@H]1[C@@H]2C(=O)O[C@@H](c3ccccc3)[C@@H](c3ccccc3)N2[C@@H](c2ccc(OCCOC(=O)[C@H]3C[C@H]4C(=O)N[C@@H](CCCCNC(C)=O)C(=O)N4[C@H]3c3ccc(O)cc3)cc2)[C@]12C(=O)Nc1ccccc12	-1.06	1.09 (inactive)	0.0076	-0.112	0.634	1.19	-0.549	1.3	0.998	1.16	2.7	1.12	0.765	0.732	1.4	1.63	-1.16	1.1	0.538	-2.37 (inactive)

Source: PubChem BioAssay
